The source made the active and inactive calls. How the calls were made is not given here.
System: Ras
Test: GTPase panel EC50 shift with labeled GTP level, profiling panel, mechanism study, biochemical, four GTPases, bead flow cytometry (AID 743330)
Conditions: bead-based flow cytometry, fluorescent GTP binding to GTPases

Structure (SMILES) | EC50
CCC1(C)Cc2c(sc(NC(=S)NC(=O)c3ccccc3)c2C(=O)O)CO1 (configuration not stated) | 5 nM (active)
CC1(C)Cc2c(sc(NC(=S)NC(=O)c3ccc(F)cc3)c2C(=O)O)CO1 | 31 nM (active)
